# Laboratory results: PubChem BioAssay AID1571 (National Center for Advancing Translational Sciences (NCATS), 2009)
# “And” between values parts separate entries of the source, which are not always exact repeats. Equal entries are not always repeated. Records with an inconclusive call do not appear. A call without a number means that no potency is given here. The source made the active and inactive calls. Calls follow the shape of the dose curve; as a rule, active = well fitted curve in the direction sought with a large enough effect; inconclusive = small, poorly fitted or top-dose-only effect, or effect the other way; inactive = flat fitted curve, though single readings scatter.
# Test: Total Fluorescence Confirmation Counterscreen for Inhibitors of the Interaction of Thyroid Hormone Receptor and Steroid Receptor Coregulator 2, Fluorescein Fluoroprobe
# Settings: TRbeta/SRC2-fluorescein mix, total fluorescence interference; series mostly up to 92.2 µM
# Text: NIH Molecular Libraries Probe Production Network [MLPCN] NIH Chemical Genomics Center [NCGC] MLPCN Grant: DK058080 Assay Provider: R. Kip Guy, St. Jude Children's Research Hospital NCGC Assay Overview: Thyroid receptor (TR) regulates many homeostatic processes including basal metabolism, cardiovascular function, body weight, and lipid trafficking. TR modulators are potential therapeutics for obesity and hyperlipidemias but current thyroid analogs have undesirable side effects, particularly cardiac stimulation. To identify inhibitors that specifically prevent the interaction of TR with the steroid receptor coregulator 2 (SRC2), a fluorescence polarization assay was screened (Arnold et al., 2006). This assay detects interaction of the ligand-binding domain of human TRbeta with a fluorescein labeled SRC2 peptide, corresponding to a 20 amino acid region of the nuclear receptor interaction domain. Total fluorescence (555 nm excitation and 632 nm emission) was measured to identify potential fluorescent and light absorbing compounds. Such compounds may be artifacts that interfere with the fluorescence polarization assay. This assay is a confirmation assay for AID 1479. Arnold, L. A.; Estebanez-Perpina, E.; Togashi, M.; Shelat, A.; Ocasio, C. A.; McReynolds, A. C.; Nguyen, P.; Baxter, J. D.; Fletterick, R. J.; Webb, P.; Guy, R. K. A high-throughput screening method to identify small molecule inhibitors of thyroid hormone receptor coactivator binding. Sci STKE 2006, p 13.
# NCGC Assay Protocol Summary: For screening, 5 uL/well 0.6 uM TRbeta and 20 nM SRC2 Fluorescein in protein buffer (20mM Tris hydrochloride, 100mM NaCl, 10% glycerol, 1mM EDTA, 0.01% NP-40, 1mM DTT, 1uM T3 and 5% DMSO) was dispensed into black solid 1536-well plates (Grenier) using a solenoid-based dispenser. Following transfer of 23 nL compound or DMSO vehicle by a pin tool, the plates were centrifuged 15 s at 1000 RPM and incubated 5 hr at ambient temperature. The plates were read by an Envision (Perkin Elmer) to detect fluorescence polarization of SRC2 Fluorescein (480 nm excitation and 535 nm emission). Data were normalized to unbound (all components except TRbeta) and bound SRC2 Fluorescein controls. Total fluorescence (TF) was calculated as follows: TF = S + 2P where S and P are fluorescence readings in the parallel and perpendicular channels, respectively. In this assay, we provide % activity data for each concentration as well as potencies for the active compounds.
Structure (SMILES),Potency,"total fluorescence change, positive = fluorescent"
O=C(O)[C@H]1CN(CCCP(=O)(O)O)CCN1,inactive,
CCC(NC(=O)Nc1ccc(O)cc1)(C(F)(F)F)C(F)(F)F,inactive,
O=C(/C=C/c1ccco1)NC(=S)Nc1cc(C(F)(F)F)ccc1N1CCOCC1,inactive,
O=C(O)/C=C/C(=O)Nc1ccc(OC(F)(F)F)cc1Br,,17.7% [at 0.0112 µM] (inactive)
O=C1CCCC(O)=C1N=Nc1cccc(S(=O)(=O)N2CCOCC2)c1,inactive,
CCOc1ccc(NC(=O)C(c2ccccn2)N(C(=O)CCl)c2ccc(F)cc2)cc1 (stereo not given),,17.5% [at 5.76 µM] (inactive)
CCN(C(=O)C1CCCN(c2ncnc3onc(-c4ccc(F)cc4)c23)C1)c1ccccc1 (stereo not given),inactive,
COc1ccc2ccc3c(c2c1)N=CC1(O3)N(C)c2ccccc2C1(C)C (stereo not given),,-5.71% [at 0.0112 µM] (inactive)
COc1cc(/C=C(\C#N)C(=O)NCC2CCCO2)ccc1OCCC(C)C (stereo not given),inactive,
CN1c2ccccc2C(C)(C)C12C=Nc1c(ccc3ccccc13)O2 (stereo not given),inactive,
Cc1nnc(SCC(=O)Nc2ccc(N(C)C)cc2)[nH]c1=O,inactive,
Cn1c(NNC(=O)c2c(F)cccc2F)cc(=O)n(C)c1=O,inactive,
Cc1nc2c3cc(F)ccc3n(Cc3ccccc3F)c2s1,inactive,
CCSc1ncc(Cl)c(C(=O)Nc2nc3ccc(OC)cc3s2)n1,inactive,
Nc1cccnc1Sc1cc(Cl)c(Cl)cc1Cl,inactive,
C=CCNC(=O)/C(C#N)=C/c1c(C)nn(-c2ccc(Cl)cc2)c1Cl,inactive,
CC(=O)NC1N=C(C)N(c2ccccc2)C1=O (stereo not given),inactive,
O=C(NNc1cc(N2CCOCC2)nc(N2CCOCC2)n1)c1ccc([N+](=O)[O-])cc1,,19.9% [at 11.6 µM] (inactive)
COc1ccc(C(=O)Oc2ccc(C(c3c(C)[nH][nH]c3=O)c3c(C)[nH][nH]c3=O)cc2OC)cc1,inactive,
O=c1cc(C23CC4CC(CC(C4)C2)C3)[nH][nH]1,inactive,

Structure (SMILES),Potency,"total fluorescence change, positive = fluorescent"
CS(=O)(=O)c1ccc(C(=O)OCC(=O)NC(=O)C2CCCCC2)cc1[N+](=O)[O-],,3.5% [at 0.0112 µM] (inactive)
Cc1ccc(OC(=S)Nc2ccc(O)cc2)cc1,inactive,
CCOc1ccc(C2=Cc3cc(OC)c(OC)cc3C(=C(Cl)Cl)O2)cc1,inactive,
Cc1cccc(S(=O)(=O)c2cn(Cc3ccccc3)c3cc(N4CCC(C)CC4)c(F)cc3c2=O)c1,inactive,
CCCc1cc(=O)[nH]c(=S)[nH]1,inactive,
Cc1cc2c(NC(=O)Nc3ccccc3)cccc2nn1,,9.99% [at 0.0112 µM] (inactive)
CN(C(=S)Nc1cccnc1)c1ccc(O)cc1,inactive,
CCOc1cc(N2CCOCC2)c(OCC)cc1NC(C)C(=O)N1CCN(CC)CC1 (stereo not given),,10.4% [at 11.6 µM] (inactive)
COc1cc(NC(C)CCCN)c2ncccc2c1 (stereo not given),inactive,
CCCCOc1ccc(C(=O)CCN2CCOCC2)cc1,inactive,
CCN(CC)S(=O)(=O)c1cccc(N=NC2=C(O)CCCC2=O)c1,,7.56% [at 0.0112 µM] (inactive)
COC(=O)/C(=C/Nc1ccc(O)cc1)[N+](=O)[O-],,0.349% [at 5.76 µM] (inactive)
Cc1nc2ccccc2n2c(O)c(CC(=O)O)cc12,12.6 µM [fluorescent] (active),
COC(=O)c1ccccc1-c1ccc(C(c2c(C)[nH][nH]c2=O)c2c(C)[nH][nH]c2=O)o1,,15.2% [at 5.76 µM] (inactive)
CCCCCCN=CC1=C(O)CC(C)(C)CC1=O,,-5.99% [at 0.0112 µM] (inactive)
CCc1ccc2c(c1)c1nc(C)sc1n2CC,inactive,
Nc1c(C(=O)NCc2ccco2)c2nc3ccccc3nc2n1CCc1ccccc1,inactive,
Cc1ccccc1Nc1cc2ccccc2c(=O)[nH]1,25.1 µM [fluorescent] (active) and 44.7 µM [fluorescent] (active),
CC(NC(=O)Nc1ccc(O)cc1)(C(F)(F)F)C(F)(F)F,,8.06% [at 11.6 µM] (inactive)
COc1ccc(-c2nc(CS(=O)CC(=O)NCc3ccccn3)c(C)o2)cc1 (stereo not given),39.8 µM [fluorescent] (active),
